Only some compounds are listed: those with a hit (about 8.8% of all), similar ones and a draw of the others.
HT1080 IDH1KD tx – toxicity to HT-1080 IDH1 knockdown cells (counter line); HT-1080 IDH1 knockdown viability, ATP luminescence, 48 h; Potency, µM (highest dose often 46.1 µM), actives largely listed as cytotoxic; actives 2% (n = 360,000); AID 686971
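Viability of IDH1-knockdown HT-1080 fibrosarcoma cells was assessed by CellTiter-Glo after 48 h at 37 °C with titrated compound; concentration-effect curves were classified by fit quality and response size.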
KB-3-1 cytotox – kills parental KB-3-1 adenocarcinoma cells; AID 1347075; Potency, µM (top dose mostly 46.1 µM), hits mostly cytotoxic; actives 1.4% (n = 400,000); KB-3-1 viability, CellTiter-Glo ATP luminescence, 72 h; also: nearly all actives have a fitted effect of over 60% in size
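Screening of KB-3-1 cells (DMEM, 10% FBS, phenol-red free) ran from lowest to highest compound concentration; after 72 h at 37 °C viability was read luminescently and curves fitted.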
IL-1B inflam inh – inhibitors of inflammasome signaling (IL-1 beta secretion); THP-1 LPS/ATP IL-1B secretion, AlphaLISA, 16 h; stronger effect = lower value; actives 4.7% (n = 360,000); activity change, % at 57.5 µM; in the data active = activity change below about -50%; inconclusive = mostly about -30% to -49%
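THP-1 cells pretreated 1 hr with compounds (up to 57.5 uM final), then stimulated with LPS (250 ng/mL final) plus ATP (1.25 mM final); secreted IL-1B measured by AlphaLISA after 16 hr, decreased signal indicating inhibition.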
KB-V1 MDR tox – kills drug-selected multidrug resistant KB-V1 cells; KB-V1 MDR cells viability, CellTiter-Glo, 72 h; AID 1347076; Potency, µM (titrated, usually from 46.1 µM), usual class: cytotoxic; actives 3.4% (n = 400,000); also: nearly all actives have a fitted effect of over 60% in size
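qHTS viability screen in drug-selected KB-V1 MDR cells: 72 h compound treatment at 37 degrees C, ATP luminescence end point.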
HT1080NT lethal – kills 2HG-producing HT-1080-NT fibrosarcoma cells; Potency, µM (titrated, usually from 46.1 µM), hits mostly cytotoxic; HT-1080-NT fibrosarcoma viability, CellTiter-Glo ATP luminescence, 48 h; actives 1.6% (n = 360,000);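 also: NT is the 2HG producing partner of a matched IDH1 knockdown line; nearly all actives have a fitted effect of over 55% in size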
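Toxicity toward the 2HG-producing NT line was scored as %Activity, normalised to DMSO and no-cell wells, from CellTiter-Glo luminescence after 48 hours' treatment.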
Numbers stand for hits; [ ] = dose if it differs, or a comment. Unless noted, calls follow the shape of the dose curve; as a rule, active = well fitted curve in the direction sought with a large enough effect; inconclusive = small, poorly fitted or top-dose-only effect, or another doubt; inactive = no such curve, though single readings can be large; an effect the other way counts as inactive or inconclusive.

For Cc1cc(NS(=O)(=O)c2ccc(NC(=O)C(C)Oc3cc(C)c(Cl)c(C)c3)cc2)no1 (stereo not drawn) the results were HT1080 IDH1KD tx inactive, KB-3-1 cytotox inactive, IL-1B inflam inh inactive, KB-V1 MDR tox inactive and HT1080NT lethal inactive.
`FC(F)(F)c1cccc(Cn2c3[n+](c4ccc(C(F)(F)F)cc42)CCCCC3)c1` gave HT1080 IDH1KD tx inactive, KB-3-1 cytotox inactive, IL-1B inflam inh -77, KB-V1 MDR tox inactive and HT1080NT lethal inactive.
`O=c1cc(-c2ccccc2Cl)oc2c(NS(=O)(=O)c3cc(Cl)cc(Cl)c3O)ccc(O)c12` gave HT1080 IDH1KD tx inconclusive, KB-3-1 cytotox inconclusive, IL-1B inflam inh inactive, KB-V1 MDR tox 18µM and HT1080NT lethal 3.3µM.
`O=C1CS(=O)(=O)N(Cc2cccc(F)c2)c2ccc(Br)cc21` gave HT1080 IDH1KD tx inconclusive, KB-3-1 cytotox inactive, IL-1B inflam inh inactive, KB-V1 MDR tox inactive and HT1080NT lethal inconclusive.
`O=C(NCc1ccco1)c1ccc(COc2ccc(Cl)cc2)cc1` gave HT1080 IDH1KD tx inactive, KB-3-1 cytotox inactive, IL-1B inflam inh inactive, KB-V1 MDR tox inactive and HT1080NT lethal inactive.
Nc1c(C(=O)NCCN2CCOCC2)c2nc3ccccc3nc2n1CCc1ccccc1F was read as HT1080 IDH1KD tx inconclusive, KB-3-1 cytotox inactive, IL-1B inflam inh -62.8, KB-V1 MDR tox inactive and HT1080NT lethal inconclusive.
Cc1cccc(CNC(=O)c2ccc(N3Cc4ccccc4Oc4ncccc43)s2)c1 was read as KB-3-1 cytotox inactive and KB-V1 MDR tox inactive.
COC(=O)c1ccc(C)c(NS(=O)(=O)c2ccc(OC)cc2)c1 was read as HT1080 IDH1KD tx inconclusive, KB-3-1 cytotox 0.731µM, IL-1B inflam inh inactive, KB-V1 MDR tox 1.03µM and HT1080NT lethal inconclusive.
O=C(NCc1ccc(Cl)cc1)c1ccc(OCC2CCCO2)cc1 (stereo not drawn) was read as HT1080 IDH1KD tx inactive, KB-3-1 cytotox inactive, IL-1B inflam inh inactive, KB-V1 MDR tox 16µM and HT1080NT lethal inactive.
`CCc1nnc(NC(=O)C2CCCN(c3nc(C)cc(C)n3)C2)s1` (stereo not drawn) gave HT1080 IDH1KD tx inactive, KB-3-1 cytotox inactive, IL-1B inflam inh inactive, KB-V1 MDR tox 9.2µM and HT1080NT lethal inactive.
Screening CCOC(=O)NNC(=O)c1[nH]c2ccc(Br)cc2c1-c1ccccc1 returned HT1080 IDH1KD tx inactive, KB-3-1 cytotox inactive, IL-1B inflam inh inactive, KB-V1 MDR tox inactive and HT1080NT lethal inactive.
`NC(=O)c1ccsc1NC(=O)COC(=O)c1ccccn1` gave HT1080 IDH1KD tx inactive, KB-3-1 cytotox inactive, IL-1B inflam inh inactive, KB-V1 MDR tox inactive and HT1080NT lethal inactive.
CCCCCCC(O)(c1ccc(OC)cc1)C(CN1CCOCC1)c1ccccc1 (stereo not drawn) was read as HT1080 IDH1KD tx inconclusive, KB-3-1 cytotox 18.4µM, IL-1B inflam inh inconclusive, KB-V1 MDR tox inconclusive and HT1080NT lethal inconclusive.
CC(C)[C@@H]1Cc2[nH]c(=O)[nH]c(=O)c2[C@H](C)O1 was read as HT1080 IDH1KD tx inactive, KB-3-1 cytotox inconclusive, IL-1B inflam inh inactive, KB-V1 MDR tox 18.4µM and HT1080NT lethal inactive.
Screening COc1cccc(Nc2nc(N)nc(-c3oc4ccccc4c3C)n2)c1 returned HT1080 IDH1KD tx 7.94µM, KB-3-1 cytotox inconclusive, IL-1B inflam inh -70.6, KB-V1 MDR tox 4.61µM and HT1080NT lethal 10µM.
Screening COCCN(CC(=O)Nc1cccc(C)c1C)C(=O)C1(c2ccccc2)CC1 returned HT1080 IDH1KD tx inactive, KB-3-1 cytotox inactive, IL-1B inflam inh inactive, KB-V1 MDR tox 18µM and HT1080NT lethal inactive.
Cc1ccc(N=Nc2ccc(O)c3ncccc23)cc1 was read as HT1080 IDH1KD tx 1.64µM, KB-3-1 cytotox inconclusive, IL-1B inflam inh inactive, KB-V1 MDR tox inactive and HT1080NT lethal inconclusive.
`COc1ccc(C(C)=O)cc1CSc1nnc(C)s1` gave HT1080 IDH1KD tx inactive, KB-3-1 cytotox inactive, IL-1B inflam inh inactive, KB-V1 MDR tox inactive and HT1080NT lethal inactive.
For COc1ccc(Cc2nnc(N/N=C/c3ccc(O)cc3)[nH]c2=O)cc1OC the results were HT1080 IDH1KD tx inconclusive, KB-3-1 cytotox 0.58µM, IL-1B inflam inh -130, KB-V1 MDR tox inconclusive and HT1080NT lethal inconclusive.
CCOc1ccc(NC(=O)CSc2nc3ccsc3c(=O)n2Cc2ccc(C(=O)O)cc2)cc1 was read as HT1080 IDH1KD tx inactive, KB-3-1 cytotox inactive, IL-1B inflam inh inactive, KB-V1 MDR tox inactive and HT1080NT lethal inactive.
`CCCCCCCCN1C(=O)[C@H](CC(=O)N2CCOCC2)C[C@@]2(C(=O)OCC)CCCC=C12` gave HT1080 IDH1KD tx inconclusive, KB-3-1 cytotox inconclusive, IL-1B inflam inh inactive, KB-V1 MDR tox inactive and HT1080NT lethal inconclusive.
For CN1CCN(C(=S)c2cn(CCOc3ccccc3F)c3ccccc23)CC1 the results were HT1080 IDH1KD tx inactive, KB-3-1 cytotox inactive, IL-1B inflam inh inactive, KB-V1 MDR tox inconclusive and HT1080NT lethal inactive.
CC(C)c1ccc(/C=C(\NC(=O)c2ccccc2)C(=O)NCCCN2CCOCC2)cc1 was read as HT1080 IDH1KD tx inactive, KB-3-1 cytotox inactive, KB-V1 MDR tox inactive and HT1080NT lethal inactive.
Screening CCCn1c2ccccc2c2cnn(CC(=O)N(C)c3ccc(F)cc3)c(=O)c21 returned KB-3-1 cytotox inactive and KB-V1 MDR tox inactive.
`CCOCCCNC(=O)c1c(NC(=O)c2cc(=O)c3ccccc3o2)sc2c1CCC2` gave KB-3-1 cytotox inactive and KB-V1 MDR tox inactive.
`Cn1c(N)c(NC(=S)NC2CCCCC2)c(=O)n(C)c1=O` gave HT1080 IDH1KD tx inactive, KB-3-1 cytotox inactive, IL-1B inflam inh inactive, KB-V1 MDR tox inactive and HT1080NT lethal inactive.
`COc1ccc(Nc2nc(N3CCN(S(C)(=O)=O)CC3)nc3ccccc23)c(OC)c1` gave HT1080 IDH1KD tx inactive, KB-3-1 cytotox inactive, IL-1B inflam inh inactive, KB-V1 MDR tox inactive and HT1080NT lethal inactive.
For Cc1ccc(S(=O)(=O)N2CCN(C(=O)c3ccccc3)C2C(C)C)cc1 (stereo not drawn) the results were HT1080 IDH1KD tx inactive, KB-3-1 cytotox inactive, IL-1B inflam inh inactive, KB-V1 MDR tox inconclusive and HT1080NT lethal inactive.
`Cn1cccc1Cc1nnc(SCC(=O)N2CCN(c3ccccc3)CC2)n1-c1ccc(F)cc1` gave HT1080 IDH1KD tx inactive, KB-3-1 cytotox inactive, IL-1B inflam inh inactive, KB-V1 MDR tox 12µM and HT1080NT lethal inactive.
`CC12CCC(=O)N1C(C(=O)NCCN1C(=O)S/C(=C\c3ccc(F)cc3)C1=O)CS2` (stereo not drawn) gave HT1080 IDH1KD tx inactive, KB-3-1 cytotox inactive, IL-1B inflam inh -63, KB-V1 MDR tox inactive and HT1080NT lethal inactive.
For O=C1C2CC=CCC2C(=O)N1Cc1ccccc1 (stereo not drawn) the results were HT1080 IDH1KD tx inactive[9.24 µM], KB-3-1 cytotox inactive, IL-1B inflam inh inactive, KB-V1 MDR tox inactive and HT1080NT lethal inactive.
For Cc1c(Cc2ccccc2)c(NCCN(C)C)n2c(nc3ccccc32)c1C#N the results were HT1080 IDH1KD tx inactive, KB-3-1 cytotox inactive, IL-1B inflam inh -71, KB-V1 MDR tox inconclusive and HT1080NT lethal inactive.
`CCOC(=O)CCC(NC(=O)c1ccc(Nc2nc3ccccc3nc2C(=O)OCC)cc1)C(=O)OCC` (stereo not drawn) gave HT1080 IDH1KD tx inactive, KB-3-1 cytotox inactive, IL-1B inflam inh inactive, KB-V1 MDR tox 9.2µM and HT1080NT lethal inactive.

Compound activity from PubChem.
